Compounds with a hit are over-represented: about 7.9% of the library has one in this group of screens.
MARV entry inh = Marburg virus entry inhibition | Marburg virus pseudotyped entry inhibition, cell reporter | Potency, µM (titrated, usually from 37.8 µM), inactives show top-dose activity change, negative = inhibition, most hits filed as inhibitors | 1.8% of 300,000 active; calls by dose curve; tested in HEK293 cells; note: potency is the fitted concentration of half-maximal effect
FMDV antiviral = antivirals against foot and mouth disease virus. Potency, µM (series often up to 57.9 µM), without a hit: at the highest dose activity change, negative = inhibition, actives largely listed as inhibitors. FMDV antiviral cell-based qHTS. 1.2% of 410,000 active; calls by dose curve; tested in HEK293T cells; note: read-out not given here; potency is the fitted concentration of half-maximal effect; nearly all actives have a fitted effect of over 45% in size
HCV inhibitor = HCV inhibition; 3.4% of 340,000 active; Huh7.5.1 HCVcc-Cre infection, luciferase reporter, 44 h; Potency, µM (top dose mostly 41.8 µM), inactives show at the highest dose activity change, negative = inhibition, hits mostly inhibitors; active = well fitted inhibition curve with a large enough effect; inconclusive = small, poorly fitted or top-dose-only effect, or another doubt; inactive = no such curve, though single readings can be large or run the other way; note: potency is the fitted concentration of half-maximal effect
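Cells seeded at 1,000/well and cultured 4 h, then compounds added followed by HCVcc-Cre virus (~0.5 moi). After 44 h further culture, luciferase substrate was added, plates held 15 min at room temperature, and luminescence read for 15 sec.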
LASV entry inh = blocks Lassa virus binding to or entry into cells; Lassa virus pseudotype entry inhibition, cell reporter; Potency, µM (series often up to 37.9 µM), inactives show at the top dose activity change, negative = inhibition, hits mostly inhibitors; 1.2% of 300,000 active; AID 540256; calls by dose curve; tested in HEK293 cells; note: potency is the fitted concentration of half-maximal effect; nearly all actives have a fitted effect of over 50% in size
HCMV antiviral = blocks human cytomegalovirus replication; HFF cells, HCMV-luciferase reporter, 72 h; stronger effect = lower value; activity change, negative = inhibition, % at 57.5 µM; AID 1259415; 4.5% of 410,000 active; in the data active = activity change below about -60%; inconclusive = no clear call, values can overlap the other calls; inactive = above about -39%
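Human foreskin fibroblasts infected with luciferase-reporter HCMV at MOI 1 PFU/cell, compounds at two doses. Luciferase measured 72 h post infection; normalized to buffer-only basal and Salinomycin (10uM) controls.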
Active calls of the source: *; ? = inconclusive; / = no result shown; ! = not active in a repeat; [ ] = remark or other dose. % is set by controls: 0 for no effect and ±100 for the full control effect.

SMILES | MARV entry inh | FMDV antiviral | HCV inhibitor | LASV entry inh | HCMV antiviral
COc1ccc(C(C(=O)NCc2ccccc2)N(C(=O)c2snc(C(N)=O)c2N)c2ccccc2OC)cc1 (stereo not given) | ? | -6.7% | ? | ? | ?
COc1ccc(/C=C/C(=O)Nc2cccc(S(=O)(=O)N3CCOCC3)c2)cc1OC | ? | ? | ? | ? | 4.3
O=C1Nc2c(c(=O)[nH]c(=O)n2-c2ccccc2)C1(NS(=O)(=O)c1ccc(Cl)cc1)C(F)(F)F (stereo not given) | 7.8%[46.1 µM] | -4.6% | / | 7.4%[46.1 µM] | 16.2
COc1ccc2c(c1)CCC1C2CC[C@@]2(C)C1CC[C@@H]2NCCCCCCN1C(=O)CCC1=O (stereo not given in full) | ? | / | / | 13µM* | /
Cc1ccc2occ(CC(=O)Nc3c(C)cccc3C)c2c1 | ? | -13.0% | / | 10.5%[46.1 µM] | 8.1
Cc1cccc(CN2CCN(C(C)C(=O)NC(C)c3ccccc3)CC2)c1 (stereo not given) | ? | -24.2% | -10.2% | ? | 6.3
CC1(C(=O)O)CCN1C(=O)COc1ccc(Cl)cc1 (stereo not given) | / | -11.3% | / | / | -3.1
COc1cc(OC)cc(C(=O)O/N=C(\N)c2cccc(C)c2)c1 | / | 25.5% | 11.2µM* | / | 46.2
CCOC(=O)C1=C(C)N(c2ccc(OC)cc2)C(=O)/C1=C\c1ccc(O)c(OCC)c1 | / | ? | -1.7% | / | -23.6
Cc1nc2nc(-c3ccccc3)cn2nc1C | ? | / | 14.1% | 11.6µM* | 104.0
O=C(NC1CC(=O)N(c2ccccc2)C1)c1ccc(S(=O)(=O)N2CCCC2)cc1 (stereo not given) | / | -23.0% | / | -1.7%[46.1 µM] | ?
c1ccc(-n2nnc3c(N4CCOCC4)ncnc32)cc1 | 2.31µM* | -85.1% | 12.5% | 5.17µM* | -12.5
COc1cc(CC(=O)Nc2cccc(C(F)(F)F)c2)cc(OC)c1OC | ? | ? | ? | -15.1% | -71.2*
COc1ccc(CCNC(=O)c2cc3c(=O)n4ccccc4nc3n(CC3CCCO3)c2=N)cc1 (stereo not given) | / | -23.2% | ? | / | -28.9
COc1cc(/C=N/Nc2nn3cnnc3c3ccccc23)ccc1O | -29.4% | -5.3% | 27.2% | ? | 82.2
COc1ccccc1N1CCN(S(=O)(=O)c2c(C(=O)N3CCOCC3)c(C)n(C)c2C)CC1 | / | -7.0% | -5.8% | / | 20.5
COc1cc2[nH]c(C(=O)Nc3ccc4c(c3)OCCO4)cc2c(OC)c1OC | ? | ? | ? | 8.1%[46.1 µM] | -35.9
O=C(NCc1ccccc1)C1=C[C@H](c2csc3ccccc23)C[C@H](OCc2ccc(CO)cc2)O1 | / | 3.9% | ? | / | -61.0*
Cc1nc(N)c(CC(Br)CBr)c(Cl)n1 (stereo not given) | / | -25.1% | -12.2% | / | -68.5*
CCCCN(C)C(=O)c1nc2ccccn2c1CN1CCC[C@H]1CO | 12.6%[46.1 µM] | 4.7% | 21.7% | -1.1%[46.1 µM] | 29.9
Cn1c(=O)n(C)c2cc(NS(=O)(=O)c3ccc4c(c3)CCCC4)ccc21 | ? | ? | ? | -4.8% | -107.1*
O=C(Nc1ccncc1)c1cccc(S(=O)(=O)N2CCc3ccccc32)c1 | ? | ? | 8.91µM* | -16.0% | -77.4*
O=C(CNc1cc(S(=O)(=O)N2CCOCC2)ccc1NCC1CCCO1)Nc1cccc(F)c1 (stereo not given) | ? | 25.7% | 10.3% | 2.3% | -29.2
COc1ccc(N2C(=O)C(OC(C)=O)C2c2ccc(C)cc2)cc1 (stereo not given) | -6.2% | 9.3% | 12.4% | -23.8% | -63.8*
COc1ccc(CCCc2nc3ccccc3[nH]2)cc1 | 13.5%[46.1 µM] | 27.6% | 7.9% | -17.0% | -36.4
SMILES | MARV entry inh | FMDV antiviral | HCV inhibitor | LASV entry inh | HCMV antiviral
Cc1ccc(CN(Cc2ccco2)c2cnc(S(C)(=O)=O)nc2C(=O)Nc2ccccc2Br)o1 | 2.6%[46.1 µM] | -26.3% | / | 6.6%[46.1 µM] | -16.3
Cc1ccc(Cn2ncc3c(N4CCN(c5ccccc5C)CC4)ncnc32)cc1 | ? | 17.8µM* | ? | ? | -14.3
O=C(Nc1nnc(-c2ccccc2)o1)c1ccc(Cl)cc1 | 12.6µM* | 8.0% | -28.8% | ? | 20.7
CCCCCn1c(CN(C)Cc2ccccc2)nc2c1c(=O)n(C)c(=O)n2C | ? | -11.4% | 14.1µM*! | ? | 9.7
CCCCn1c(=NC(=O)c2c(-c3c(F)cccc3Cl)noc2C)c(C(=O)OCC)cc2c(=O)n3ccccc3nc21 | 21.9%[46.1 µM] | 3.4% | / | ? | 23.2
O=C(Nc1ccccc1)C1=C[C@H](C2CCCCC2)C[C@H](OCc2ccc(CO)cc2)O1 | / | 11.7% | -4.5% | / | ?
Cc1ccc(C(C(=O)NC2CCCCC2)N(C(=O)CCCC(=O)Nc2ccccn2)c2ccc3c(c2)OCCO3)cc1 (stereo not given) | 19.9% | 28.2% | -16.3% | -11.3% | -62.7*
Ic1ccc(N2CCN(Cc3c[nH]c4ncccc34)CC2)cc1 | 11.2µM* | -27.1% | ? | ? | ?
